A selection: hits, their analogues and other compounds. The true share with any hit is near 2.4%.
POLK inh = blocks human DNA polymerase kappa activity | Q9UBT6 | purified Pol kappa, fluorescent DNA synthesis assay, 10 min | Potency, µM (top dose mostly 107 µM), usual class: inhibitors | 0.53% of 400,000 active | AID 588579
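Kinetic fluorescence screen: compound preincubated 15 min RT with 10 nM enzyme; 50 nM substrate (final) initiates; reads at 0/10 min.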
Pol eta inh = blocks human DNA polymerase eta activity; Potency, µM (top dose mostly 114 µM), most hits filed as inhibitors; recombinant Pol eta, fluorescent DNA replication assay; AID 588591; 1.2% of 390,000 active
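Pol eta at 10 nM preincubated with compounds 15 min at room temperature; reaction started with fluorescent substrate (50 nM final) and read kinetically at 0 and 10 min.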
POLI inh = DNA polymerase iota (human) inhibition; 1% of 390,000 active; Potency, µM (top dose mostly 115 µM), usual class: inhibitors; Q9UNA4; Pol iota fluorescent replication assay, 10 min
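Fluorescent replication assay read twice, at 0 min and 10 min after adding 50 nM (final) substrate. Enzyme (10 nM) and compounds were first incubated 15 min at room temperature; enzyme-free buffer wells were negative controls.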
POLB inh = blocks human DNA polymerase beta activity; Potency, µM (top dose mostly 114 µM), usual class: inhibitors; Pol beta primer extension/strand displacement, fluorescence kinetic; 1.3% of 340,000 active; P06746
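Enzyme-only controls used 10 nM Pol beta; buffer lacking enzyme served as negative control. Compound preincubated 15 min, then 50 nM substrate added; 0 and 10 min reads at room temperature.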
FEN1 inhibitor = human FEN1 inhibition. 0.35% of 390,000 active. Potency, µM (doses to about 114 µM), actives largely listed as inhibitors. Recombinant FEN1 flap cleavage, fluorescence, 15 min. P39748; further: nearly all actives have a fitted effect of over 65% in size
Target sequence (P39748 whole entry, looked up): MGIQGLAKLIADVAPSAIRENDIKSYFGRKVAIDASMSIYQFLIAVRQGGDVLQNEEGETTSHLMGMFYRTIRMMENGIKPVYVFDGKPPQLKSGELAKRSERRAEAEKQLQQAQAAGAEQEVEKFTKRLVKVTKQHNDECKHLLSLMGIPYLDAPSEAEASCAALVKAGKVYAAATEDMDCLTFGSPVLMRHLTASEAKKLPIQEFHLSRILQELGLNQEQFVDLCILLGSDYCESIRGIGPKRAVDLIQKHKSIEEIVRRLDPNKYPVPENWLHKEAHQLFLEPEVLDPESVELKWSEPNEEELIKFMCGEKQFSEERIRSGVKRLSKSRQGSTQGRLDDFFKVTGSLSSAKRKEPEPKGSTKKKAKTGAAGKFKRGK
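In this screen, 50 nM flap DNA substrate was added to 10 nM FEN1 pretreated with compound for 15 min at room temperature; cleavage was followed with reads at 0 and 15 min, and Hill fitting gave concentration–response parameters.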
WRN inhibitor = WRN helicase (human) inhibition; Potency, µM (series often up to 114 µM), usual class: inhibitors; WRN helicase unwinding, fluorescent forked duplex, kinetic; Q14191; AID 651768; 0.46% of 360,000 active; further: nearly all actives have a fitted effect of over 55% in size
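WRN at 20 nM final preincubated with compound 15 min at room temperature; reaction started with 100 nM fluorophore/quencher forked duplex oligonucleotide and 2 mM ATP final. Unwinding followed kinetically by red fluorescence (ex 525, em 598 nm).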
A number is an active result; i = inactive; ? = inconclusive; nt = not tested or not shown; [ ] = dose if it differs, or a comment. The call rests on the fitted dose curve; in most records, active means well fitted curve in the direction sought with a large enough effect; inconclusive means small, poorly fitted or top-dose-only effect, or another doubt; inactive means no such curve, though single readings can be large; an effect the other way counts as inactive or inconclusive.

SMILES	POLK inh	Pol eta inh	POLI inh	POLB inh	FEN1 inhibitor	WRN inhibitor
NC1CCc2ccc([N+](=O)[O-])cc21 (configuration not stated)	i	nt	i	nt	i	nt
Cc1ccc(SCCc2cc[n+](CC(=O)c3ccccc3)cc2)cc1	i	i	i	i	i	i
CCCCOc1cc(C[C@@H]2CNC(=O)N2)ccc1OC	i[19.4 µM]	nt	nt	nt	nt	nt
O=C1OC(/C(=C\Nc2cc(Cl)ccc2O)[N+](=O)[O-])c2ccccc21 (configuration not stated)	i	22µM	?	i	i	i
Oc1cc(NCc2ccc(F)cc2)cc2cccnc12	i	i	i	nt	i	nt
Cc1ccc2c(=O)c3cccc(CC(=O)O)c3oc2c1C	i	nt	nt	nt	nt	nt
O=C(O)c1ccc(/C=N/NC(=O)c2cc3c(ccc4ccccc43)o2)cc1	i	?	?	40µM	?	i
COc1ccc2[nH]cc(CCNc3nc(-c4cccnc4)nc4ccccc34)c2c1	i	nt	nt	nt	nt	nt
COc1cc(O)c(C(CC(=O)N2CCCC(C)C2)c2ccc3c(c2)OCO3)c(OC)c1 (configuration not stated)	i	i	i	i	i	i
Cn1c(SCC(=O)N/N=C/c2ccco2)nc2ccccc21	i	i	i	i	i	i
O=C(O)CC(O)CC(O)/C=C/c1c(C2CC2)nc2ccccc2c1-c1ccc(F)cc1 (configuration not stated)	i	nt	nt	nt	nt	nt
COc1ccc(-c2cc(=O)c3c(C)cc(O)cc3o2)cc1	?	?	20µM	nt	?	?
CC(C)Cn1c(-c2ccco2)nc2c(c(=O)c3ccccc3n2C)c1=O	nt	nt	nt	39.8µM	nt	nt
O=c1c2ccccc2sn1-c1ccccc1	i	i	?	i	?	50.1µM
CCCCn1c(NS(=O)(=O)c2ccc(C)cc2)c(S(=O)(=O)c2ccccc2)c2nc3ccccc3nc21	i	i	10µM	i	i	i
COc1ccc2c(c1)C=C/C2=C/c1ccc(N(C)C)cc1	i	nt	i	nt	i	nt
CC1=C(c2ccc(Cl)cc2)S(=O)(=O)NC1=NCCCN1CCN(c2cc(C)ccc2C)CC1	i	i	i	i	i	nt
COc1ccc(-c2cc(=O)c3cc(OC)ccc3[nH]2)cc1	i	i	35.5µM	i	i	i
CCc1cc(-c2n[nH]c(C)c2-c2ccccc2Cl)c(O)cc1OC	i	i	89.1µM	i	i	i
CCN(CC)c1ccc(NC(=O)C2CCN(c3nnc(-n4cccc4)s3)CC2)c(C)c1	i	i	?	25µM	i	nt
COc1cccc2cc(-c3csc(CCn4nc(C)cc4C)n3)c(=O)oc12	i	?	i	i	i	i
O=C1c2ccccc2C(=O)N1c1cccc(O)c1	i	nt	i	nt	i	nt
CCC(C)NC(=O)c1nn(-c2ccc(C)cc2)c(=O)n(C)c1=O (configuration not stated)	i	i	i	i	i	nt
CCc1ccc(/C=C/C(=O)c2cc(Br)ccc(=O)c2O)cc1	?	?	?	16µM	?	i
Cc1ccc2c(c1C)NC(C(=O)O)C1CC=CC21 (configuration not stated)	3.2µM	3.5µM	?	2.5µM	56µM	40µM
SMILES	POLK inh	Pol eta inh	POLI inh	POLB inh	FEN1 inhibitor	WRN inhibitor
Cc1nc(N2N=C(c3ccc(Cl)cc3)CC2c2ccco2)sc1C(=O)N(C)C (configuration not stated)	i	i	i	?	i	i
O=C(CS(=O)Cc1ccco1)NCC=CCOc1cc(CN2CCCCC2)ccn1 (configuration not stated)	i[19.4 µM]	nt	nt	nt	nt	nt
CCC(c1ccccc1)C(CC)c1cc(O)c(O)c(O)c1 (configuration not stated)	i	i	?	nt	i	45µM
C/C(=N\OCC(=O)OCC(=O)NCc1ccccc1)c1ccc2c(c1)OCO2	?	20µM	40µM	nt	i	?
CCOC(=O)c1ccc(Cl)c(NC(=O)c2ccc(-c3ccccc3)cc2)c1	i	i	i	i	i	i
Cc1ccc(NCC(O)Cn2cnc3c2c(=O)n(C)c(=O)n3C)cc1 (configuration not stated)	i	i	i	12.6µM	i	i
O=[N+]([O-])c1ccc(N/N=C/c2ccccc2)c(F)c1	i	i	i	i	i	i
CCOC(=O)c1ccc(N=c2ssnc2Cl)cc1	i	i	i	i	?	22µM
